Results filed as inconclusive are left out. Calls of active or inactive are those of the source. The call rests on the fitted dose curve; in most records, active means well fitted inhibition curve with a large enough effect; inconclusive means small, poorly fitted or top-dose-only effect; inactive means no such curve, though single readings can be large or run the other way.

In the assay the target is Ubiquitin carboxyl-terminal hydrolase 2 (Homo sapiens) (UniProt O75604). Put plainly: Confirmation Concentration-response Assay for Inhibitors of Ubiquitin-specific Protease USP2a. As to conditions: USP2 core, Ub-PLA2 coupled fluorescence, NBD C6-HPC. The source says: NIH Molecular Libraries Screening Centers Network [MLSCN] NIH Chemical Genomics Center [NCGC] MLSCN Grant: XO1-MH079852-01 PI Name: Nicholson, Ben. Progenra Inc, Malvern, PA NCGC Assay Overview: Homeostasis of cellular proteins is maintained through a combination of synthesis and degradation. The pathway that accounts for the majority of protein degradation is the ubiquitin-proteasomal pathway. Ubiquitin (Ub) is highly conserved in all cells and the generation of a multi-Ub chain typically targets proteins for degradation by the proteasome. However, ubiquitination is highly reversible and dynamic. […] Thus, this coupled assay gives a fluorescent read-out, which is generated through the cleavage of the PLA2 reporter enzyme. […]
Sequence of Ubiquitin carboxyl-terminal hydrolase 2 (Homo sapiens) (O75604 whole entry, looked up): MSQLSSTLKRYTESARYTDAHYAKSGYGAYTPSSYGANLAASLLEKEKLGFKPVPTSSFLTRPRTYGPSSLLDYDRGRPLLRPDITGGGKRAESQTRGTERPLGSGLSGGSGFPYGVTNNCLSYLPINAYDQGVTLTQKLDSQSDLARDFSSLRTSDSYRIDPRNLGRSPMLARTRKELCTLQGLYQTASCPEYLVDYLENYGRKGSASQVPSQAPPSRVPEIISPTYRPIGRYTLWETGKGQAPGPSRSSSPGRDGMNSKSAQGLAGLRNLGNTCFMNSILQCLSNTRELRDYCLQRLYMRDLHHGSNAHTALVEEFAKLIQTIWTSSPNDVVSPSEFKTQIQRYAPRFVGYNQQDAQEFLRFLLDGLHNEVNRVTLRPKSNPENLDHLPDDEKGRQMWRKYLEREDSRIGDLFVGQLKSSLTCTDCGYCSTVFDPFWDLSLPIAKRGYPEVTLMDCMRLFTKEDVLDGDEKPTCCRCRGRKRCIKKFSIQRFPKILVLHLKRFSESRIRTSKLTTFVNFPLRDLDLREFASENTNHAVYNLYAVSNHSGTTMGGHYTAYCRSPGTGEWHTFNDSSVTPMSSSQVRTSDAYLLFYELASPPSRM
NCGC Assay Protocol Summary: The assay buffer, prepared fresh at the day of the assay, contains 20mM Tris-HCl pH 8.0, 2mM CaCl2, 2mM beta-Mercaptoethanol, 0.1% DMSO. […] Plates were read immediately (0 Hour) on an Envision (Perkin Elmer) plate reader using the following wavelengths Ex 460nm /Em 535nm. Then, the assay plates were incubated for 2.5 hours and read again on the Envision using the same settings Data were normalized to the to AC100 inhibition (NEM). Concentration-response curves were fitted to the normalized data and the concentration-response curves were then classified based on curve quality (r2), response magnitude and degree of measured activity. […]

As to `Cc1ccc2scc(N3CCN(C)CC3)c(=O)c2c1`, the Potency is 12.6 µM (active).

(Values after PubChem BioAssay AID1455 (National Center for Advancing Translational Sciences (NCATS), 2008).)
